{
  "source": "PubChem BioAssay (NCATS)",
  "key": {"[1]": {"test": "HEK-293 Cancer Cell Toxicity qHTS against the NCATS CANVASS Library (AID 1347355); also: nearly all actives have a fitted effect of over 65% in size", "how_it_was_run": "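Cells were seeded at 1000 per well and allowed to settle 4 hours at 37 degrees C before pin transfer of compounds as an 11-point series. Viability was read by CellTiter-Glo luminescence after 72 hours' exposure.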"}, "[2]": {"test": "qHTS for ATAD5 Antagonist screened against the NCATS CANVASS Library (AID 1347370); also: nearly all actives have a fitted effect of over 65% in size", "how_it_was_run": "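HEK293T cells with a stably integrated ATAD5-controlled luciferase reporter were exposed to compounds (11-pt) alongside 10 uM 5-fluorouridine as ATAD5 stabilizer for 16hr at 37C. Viability was read by CellTiter-Fluor fluorescence, then ATAD5 by luminescence.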"}, "[3]": {"test": "qHTS for inhibitors of ER calcium dysfunction: SERCaMP assay screened against the NCATS CANVASS Library (AID 1347393);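 also: lower secreted reporter signal means inhibitor of ER calcium depletion; nearly all actives have a fitted effect of over 40% in size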", "how_it_was_run": "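SH-SY5Y GLuc-SERCaMP, 1000 cells/well, 4 h attach; cpd 16 h, 37C/5% CO2; thapsigargin (added as 6x 600 nM) 4 h; coelenterazine; luminescence. Reduced reporter release = ER Ca stabilization.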"}, "Furin (Homo sapiens)": {"target": "Furin (Homo sapiens) (UniProt P09958)", "sequence (P09958 whole entry, looked up)": "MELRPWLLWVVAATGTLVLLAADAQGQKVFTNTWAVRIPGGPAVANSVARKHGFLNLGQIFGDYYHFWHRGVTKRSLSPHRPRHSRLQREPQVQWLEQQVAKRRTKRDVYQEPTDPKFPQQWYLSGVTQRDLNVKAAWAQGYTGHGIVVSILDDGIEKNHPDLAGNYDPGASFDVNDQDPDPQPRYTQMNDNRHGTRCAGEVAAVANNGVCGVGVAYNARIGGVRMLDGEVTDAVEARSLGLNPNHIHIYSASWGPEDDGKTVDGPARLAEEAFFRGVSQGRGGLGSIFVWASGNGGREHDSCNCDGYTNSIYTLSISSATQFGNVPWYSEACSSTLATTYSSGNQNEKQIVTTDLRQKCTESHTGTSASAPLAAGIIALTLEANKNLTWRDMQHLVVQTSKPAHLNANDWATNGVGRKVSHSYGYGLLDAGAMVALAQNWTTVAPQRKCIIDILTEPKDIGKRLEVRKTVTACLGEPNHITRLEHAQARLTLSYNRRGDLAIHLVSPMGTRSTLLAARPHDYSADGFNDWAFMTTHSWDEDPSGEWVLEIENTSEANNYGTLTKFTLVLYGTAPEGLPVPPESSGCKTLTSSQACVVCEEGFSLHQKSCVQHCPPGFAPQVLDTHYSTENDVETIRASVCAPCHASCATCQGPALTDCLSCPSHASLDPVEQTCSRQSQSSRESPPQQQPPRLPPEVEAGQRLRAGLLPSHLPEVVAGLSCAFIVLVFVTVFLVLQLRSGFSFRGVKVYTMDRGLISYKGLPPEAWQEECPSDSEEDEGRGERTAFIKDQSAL", "test": "Furin counterscreen qHTS for Zika virus inhibitors (AID 1347149);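 also: purified recombinant full-length human furin enzyme at 5 nM; top concentration of the series differs between compounds; nearly all actives have a fitted effect of over 70% in size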", "how_it_was_run": "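Fluorogenic cleavage of BOC-RVRR-AMC (2 microM final, Km ~15 µM) was monitored (ex 340, em 450 nm) at 37C after 15 min RT preincubation of 5 nM furin with compounds in HEPES pH 7.0 buffer with CaCl2 and Triton X-100. Percent inhibition was fitted to a 4-parameter Hill curve.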"}, "[4]": {"system": "Zika virus NS2B-NS3 protease (linked construct)", "test": "Confirmatory screen NINDS AMC qHTS for Zika virus inhibitors (AID 1347152);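 also: AMC fluorescence gain from cleaved Bz-Nle-KRR-AMC substrate over 15 min; top concentration of the series differs between compounds; nearly all actives have a fitted effect of over 70% in size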", "how_it_was_run": "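Linked NS2B-NS3 1 nM, Tris pH 8.0/0.01% Tween 20; cpd 15 min RT dark; + Nle-KRR-AMC 10 µM (Km 18.3 µM); read 0 and 15 min, 340/450 nm; %inh vs controls, 4-param Hill.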"}, "[5]": {"system": "Zika virus NS2B-NS3 protease (unlinked complex)", "test": "Confirmatory screen GU AMC qHTS for Zika virus inhibitors (AID 1347153); also: nearly all actives have a fitted effect of over 70% in size", "how_it_was_run": "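Unlinked enzyme 25 nM, Tris pH 8.0/0.01% Tween 20; cpd 15 min RT, dark; + AMC substrate 10 µM (Km 18.3 µM); 340/450 nm read at t0 and 15 min; % inhibition → 4-param fit.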"}, "[6]": {"test": "Confirmatory screen GU Rhodamine qHTS for Zika virus inhibitors qHTS (AID 1347157); also: potency is read from the fitted curve at half-maximal effect; nearly all actives have a fitted effect of over 70% in size", "how_it_was_run": "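Compounds, tested up to 114 microM, were incubated for 15 minutes with 25 nM unlinked NS2B-NS3 protease at pH 8.0. Cleavage of 1.5 microM Rhodamine110 substrate was then followed by fluorescence for 15 minutes.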"}, "[7]": {"test": "Confirmatory screen NINDS Rhodamine qHTS for Zika virus inhibitors (AID 1347161); also: potency is read from the fitted curve at half-maximal effect; nearly all actives have a fitted effect of over 60% in size", "how_it_was_run": "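Purified NS2B-NS3 protease with the NS2B hydrophilic domain joined by a flexible linker (25 nM) in 10 mM Tris-HCl pH 8.0, 0.01% Tween 20, preincubated 15 min at RT with compound; Rhodamine110 peptide substrate 1.5 µM; fluorescence change over 15 min; 4-parameter Hill fit.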"}, "[8]": {"test": "Vero cells viability qHTS for Zika virus inhibitors (AID 1347167)", "how_it_was_run": "(§1)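 Cells seeded at 2.5 x 10^5 cells/mL in DMEM with 4% FBS and attached overnight at 37 degrees C, then exposed to compound for 24 to 48 hours. Viability read as ATP content by CellTiter Glo luminescence.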"}, "[9]": {"test": "HepG2 cells viability qHTS for Zika virus inhibitors (AID 1347168)", "how_it_was_run": "as §1"}, "[10]": {"target": "N-terminal Xaa-Pro-Lys N-methyltransferase 1 (Homo sapiens) (UniProt Q9BV86)", "sequence (Q9BV86 whole entry, looked up)": "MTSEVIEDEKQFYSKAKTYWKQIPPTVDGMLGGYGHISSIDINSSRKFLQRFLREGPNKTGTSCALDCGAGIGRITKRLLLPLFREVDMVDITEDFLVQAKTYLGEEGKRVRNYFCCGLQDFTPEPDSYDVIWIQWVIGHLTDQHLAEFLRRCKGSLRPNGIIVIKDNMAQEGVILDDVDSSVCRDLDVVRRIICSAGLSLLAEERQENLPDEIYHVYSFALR", "test": "Confirmatory qHTS for Inhibitors of N-terminal methyltransferase 1 (NTMT1): MTaseGlo Assay (AID 1645874)", "conditions": "NTMT1 enzyme, MTase-Glo SAH luminescence", "how_it_was_run": "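Compounds are incubated with 125 nM NTMT1 and 100 uM SAM for 15 min before the SPKRIA peptide (1 uM) starts a 30 min room-temperature methylation. SAH is measured by coupled luciferase luminescence and curves fitted to a Hill equation.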"}, "[11]": {"test": "G06 Cancer Cell Toxicity qHTS against the NCATS CANVASS Library (AID 1347368)", "how_it_was_run": "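G06 dog glioma cells seeded at 500 cells/well were exposed to compounds (11-point qHTS series) for 72 hr at 37C, 5% CO2; viability read as ATP content by CellTiterGlo luminescence.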"}, "[12]": {"test": "Confirmatory qHTS to identify inhibitors of SARS-CoV-2 cell entry (AID 1645844; calls by dose curve)", "how_it_was_run": "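HEK293-ACE2 cells were pretreated 1 h with compound, then infected with MLV-based pseudoparticles bearing C-terminally truncated Wuhan-Hu-1 spike for 48 h at 37C; luciferase luminescence normalized to spike PP and bald PP wells.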"}, "[13]": {"test": "VSVG counterscreen qHTS to identify inhibitors of SARS-CoV-2 cell entry (AID 1645847; calls by dose curve)", "how_it_was_run": "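Expi293F/hACE2 cells, overnight plating; cpd 1 h, 37C/5% CO2; + VSV-G PP (MLV pseudotyping), 48 h; supernatant removed, Bright-Glo luciferase read. Norm: VSV-G PP and bald PP wells.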"}, "HEK293T": {"system": "HEK293T", "test": "qHTS assay to identify novel small-molecules to repurpose for Merkel cell carcinoma treatment (AID 1296009)", "conditions": "MCC and control cell lines, CellTiter-Glo viability, 72 h; at 44.8 µM (top of the series) unless noted", "how_it_was_run": "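Cells were incubated with compound for 72 hr at 37 degree celsius before CellTiter-Glo addition. Luminescence was normalized with no-cell wells as full cytotoxicity and DMSO as baseline.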"}, "[14]": {"target": "Bile acid receptor (Homo sapiens) (UniProt Q96RI1)", "sequence (Q96RI1 whole entry, looked up)": "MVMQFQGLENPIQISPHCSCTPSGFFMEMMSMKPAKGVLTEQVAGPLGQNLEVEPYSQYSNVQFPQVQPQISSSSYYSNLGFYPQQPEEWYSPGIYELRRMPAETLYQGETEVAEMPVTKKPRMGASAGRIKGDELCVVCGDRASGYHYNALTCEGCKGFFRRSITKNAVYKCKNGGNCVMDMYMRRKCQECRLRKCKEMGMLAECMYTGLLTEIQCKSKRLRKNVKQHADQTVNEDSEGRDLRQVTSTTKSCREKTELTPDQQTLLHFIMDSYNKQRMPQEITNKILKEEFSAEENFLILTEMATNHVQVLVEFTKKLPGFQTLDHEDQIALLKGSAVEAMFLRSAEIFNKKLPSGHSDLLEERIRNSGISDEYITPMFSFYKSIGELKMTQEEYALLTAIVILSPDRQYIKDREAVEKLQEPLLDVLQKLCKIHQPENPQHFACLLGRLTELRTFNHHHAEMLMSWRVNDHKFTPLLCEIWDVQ", "test": "qHTS assay for small molecule agonists of farnesoid X receptor signaling (AID 588527; calls by dose curve)", "conditions": "HEK293T FXR-UAS-bla, beta-lactamase ratio, 16 h; activation: active compounds read high", "how_it_was_run": "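Quantitative HTS used FXR-UAS-bla HEK293T cells with 16 h compound incubation at 37 C. EC50 values came from concentration-response curves normalized to chenodeoxycholic acid.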"}, "[15]": {"target": "Glucocorticoid receptor (Homo sapiens) (UniProt P04150)", "sequence (P04150 whole entry, looked up)": "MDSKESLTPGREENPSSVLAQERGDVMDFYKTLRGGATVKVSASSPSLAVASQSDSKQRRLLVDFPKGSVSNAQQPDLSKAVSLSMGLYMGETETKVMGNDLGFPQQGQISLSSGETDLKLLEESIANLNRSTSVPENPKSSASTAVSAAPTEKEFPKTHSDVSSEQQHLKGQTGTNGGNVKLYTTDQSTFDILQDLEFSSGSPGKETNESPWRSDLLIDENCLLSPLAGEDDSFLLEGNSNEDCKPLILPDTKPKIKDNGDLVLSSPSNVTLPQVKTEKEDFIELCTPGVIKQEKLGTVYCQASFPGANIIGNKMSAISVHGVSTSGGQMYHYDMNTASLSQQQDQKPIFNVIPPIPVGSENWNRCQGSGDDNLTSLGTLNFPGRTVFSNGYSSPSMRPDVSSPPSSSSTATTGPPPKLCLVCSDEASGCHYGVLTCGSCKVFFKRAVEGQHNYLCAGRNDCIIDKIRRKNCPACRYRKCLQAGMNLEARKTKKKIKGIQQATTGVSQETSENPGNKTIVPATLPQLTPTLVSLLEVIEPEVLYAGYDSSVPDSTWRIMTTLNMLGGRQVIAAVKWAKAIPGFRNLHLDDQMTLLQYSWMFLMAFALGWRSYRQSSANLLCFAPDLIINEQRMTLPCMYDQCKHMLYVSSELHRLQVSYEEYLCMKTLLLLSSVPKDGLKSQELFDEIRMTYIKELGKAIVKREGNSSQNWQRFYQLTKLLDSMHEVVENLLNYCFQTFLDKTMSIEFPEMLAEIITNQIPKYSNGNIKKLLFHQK", "test": "qHTS assay for small molecule antagonists of glucocorticoid receptor signaling (AID 588533; active = well fitted inhibition curve with a large enough effect in the signal ratio, with a control signal flat, not every such curve was filed as active; the % refers to the signal ratio)", "how_it_was_run": "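Antagonist-mode qHTS: compound titrations added to GRE-bla HeLa cells, then dexamethasone 2 nM final; 18 h, 37 C. CCF4 FRET fluorescence normalized to dexamethasone and DMSO; IC50 from Hill fit.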"}, "[16]": {"target": "Peroxisome proliferator-activated receptor delta (Homo sapiens) (UniProt Q03181)", "sequence (Q03181 whole entry, looked up)": "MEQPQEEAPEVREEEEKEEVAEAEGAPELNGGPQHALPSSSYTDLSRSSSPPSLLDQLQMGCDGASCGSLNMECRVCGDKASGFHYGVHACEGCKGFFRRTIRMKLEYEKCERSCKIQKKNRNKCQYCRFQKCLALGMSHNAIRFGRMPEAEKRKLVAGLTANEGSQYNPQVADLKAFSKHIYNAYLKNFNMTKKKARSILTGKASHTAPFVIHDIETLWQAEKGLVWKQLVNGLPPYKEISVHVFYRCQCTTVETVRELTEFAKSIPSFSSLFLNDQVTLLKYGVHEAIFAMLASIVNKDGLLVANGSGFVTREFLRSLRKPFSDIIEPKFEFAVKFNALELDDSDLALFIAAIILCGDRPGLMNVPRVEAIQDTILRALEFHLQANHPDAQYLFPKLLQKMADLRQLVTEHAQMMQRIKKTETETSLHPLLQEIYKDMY", "test": "qHTS assay for small molecule agonists of peroxisome proliferator-activated receptor delta signaling (AID 588534; calls by dose curve)", "how_it_was_run": "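Cell-based beta-lactamase reporter assay run in agonist mode: cells seeded and incubated 5 hrs at 37 C, compounds added and incubated 18 hrs at 37 C. CCF4 dye fluorescence read after 2 hrs at RT; EC50 and efficacy from Hill fits.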"}, "[17]": {"target": "Peroxisome proliferator-activated receptor gamma (Homo sapiens) (UniProt P37231)", "sequence (P37231 whole entry, looked up)": "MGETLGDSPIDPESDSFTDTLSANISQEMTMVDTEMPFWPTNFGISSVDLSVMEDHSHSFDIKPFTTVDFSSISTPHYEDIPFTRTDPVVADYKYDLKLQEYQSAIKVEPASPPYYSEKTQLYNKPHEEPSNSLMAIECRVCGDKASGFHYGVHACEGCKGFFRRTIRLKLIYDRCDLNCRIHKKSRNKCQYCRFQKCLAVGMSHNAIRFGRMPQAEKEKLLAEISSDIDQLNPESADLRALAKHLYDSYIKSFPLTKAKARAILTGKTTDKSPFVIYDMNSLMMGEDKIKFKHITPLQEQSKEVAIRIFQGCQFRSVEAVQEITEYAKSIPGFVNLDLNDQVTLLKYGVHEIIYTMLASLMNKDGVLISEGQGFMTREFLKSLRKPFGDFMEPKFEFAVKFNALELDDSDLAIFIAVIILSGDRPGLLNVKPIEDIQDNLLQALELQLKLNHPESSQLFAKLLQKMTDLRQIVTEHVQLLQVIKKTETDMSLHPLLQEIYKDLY", "test": "qHTS assay for small molecule antagonists of peroxisome proliferator-activated receptor gamma signaling (AID 588537; active = well fitted inhibition curve with a large enough effect in the signal ratio, with a control signal flat, not every such curve was filed as active; the % refers to the signal ratio)", "how_it_was_run": "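Step one: plate 3000 HEK293 UAS-bla cells per well in medium with 1% stripped serum and hold 6-6.5 h at 37 C. Step two: add compound and 50 nM agonist for 16 h. Step three: CCF4 loading, fluorescence read.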"}, "[18]": {"target": "Thyroid hormone receptor beta (Homo sapiens) (UniProt P10828)", "sequence (P10828 whole entry, looked up)": "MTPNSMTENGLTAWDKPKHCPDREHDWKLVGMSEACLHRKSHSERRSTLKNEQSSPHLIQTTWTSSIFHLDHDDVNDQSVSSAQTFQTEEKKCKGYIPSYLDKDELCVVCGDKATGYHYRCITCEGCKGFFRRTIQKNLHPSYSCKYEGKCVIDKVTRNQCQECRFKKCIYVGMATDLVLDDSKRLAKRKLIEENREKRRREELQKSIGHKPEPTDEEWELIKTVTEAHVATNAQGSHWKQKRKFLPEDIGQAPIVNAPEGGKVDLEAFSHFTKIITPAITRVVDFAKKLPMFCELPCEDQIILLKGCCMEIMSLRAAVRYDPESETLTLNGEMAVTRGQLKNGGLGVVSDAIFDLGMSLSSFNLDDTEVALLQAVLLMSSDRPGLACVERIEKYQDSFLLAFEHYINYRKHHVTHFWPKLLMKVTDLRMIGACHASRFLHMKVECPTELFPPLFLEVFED", "test": "qHTS assay for small molecule agonists of thyroid hormone receptor beta signaling (AID 588545; calls by dose curve)", "how_it_was_run": "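TR-UAS-bla GripTite HEK 293 cells (2500/well, medium with 2% charcoal/dextran FBS) were treated in agonist mode for 18 h at 37 C, titrated. Beta-lactamase was read by CCF4 ratio after 2 h; normalized to 10 nM T3 (100%) and DMSO, Hill-fitted for EC50 and efficacy.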"}},
  "note": "Inconclusive results are not listed. Active and inactive are the calls of the source. Unless noted, calls follow the shape of the dose curve; as a rule, active = well fitted curve in the direction sought with a large enough effect; inconclusive = small, poorly fitted or top-dose-only effect, or another doubt; inactive = no such curve, though single readings can be large; an effect the other way counts as inactive or inconclusive. For outcome in this document: nearly all actives have a fitted effect of over 60% in size.",
  "data": [
    {"smiles": "C/C=C1/CN2CC[C@]34C(=Nc5ccccc53)[C@@H]2C[C@@H]1[C@H]4C(=O)OC", "values": [
      {"measurement": "Potency", "setting": "[1]", "result": "inactive"},
      {"measurement": "Potency", "setting": "[2]", "result": "inactive"},
      {"measurement": "Potency", "setting": "[3]", "result": "inactive"}
    ]},
    {"smiles": "CC/C=C/C=C/C1(C)OC(OC)=C(C(=O)C2C(C)C(=O)c3cc(OC)c(O)c(O)c3C2(C)O)C1=O", "note": "(stereo not given)", "values": [
      {"measurement": "Potency", "setting": "Furin (Homo sapiens)", "result": "inactive"},
      {"measurement": "Potency", "setting": "[4]", "result": "inactive"},
      {"measurement": "Potency", "setting": "[5]", "result": "inactive"},
      {"measurement": "Potency", "setting": "[6]", "result": "9.61 µM (active)"},
      {"measurement": "Potency", "setting": "[7]", "result": "6.81 µM (active)"},
      {"measurement": "Potency", "setting": "[8]", "result": "inactive"},
      {"measurement": "Potency", "setting": "[9]", "result": "inactive"}
    ]},
    {"smiles": "C[C@H]1CCC[C@H](O)CCC/C=C/c2cc(O)cc(O)c2C(=O)O1", "values": [
      {"measurement": "Potency", "setting": "[10]", "result": "1 µM (active)"}
    ]},
    {"smiles": "CN1C(=O)[C@]23CC4C(C)(C)[C@@]5(C[C@@]41CN2CC[C@@]3(C)O)C(=O)Nc1c5ccc2c1OC=CC(C)(C)O2", "note": "(stereo not given in full)", "values": [
      {"measurement": "Potency", "setting": "[11]", "result": "7.43 µM (active)"}
    ]},
    {"smiles": "C/C(=C\\c1csc(C)n1)[C@@H]1C[C@@H]2O[C@@H]2CCC[C@H](C)[C@H](O)[C@@H](C)C(=O)C(C)(C)[C@@H](O)CC(=O)O1", "values": [
      {"measurement": "Potency", "setting": "[12]", "result": "0.121 µM (active)"},
      {"measurement": "Potency", "setting": "[13]", "result": "0.0541 µM (active)"}
    ]},
    {"smiles": "CN(CC[C@H](N)CC(=O)N[C@H]1C=C[C@@H](n2ccc(N)nc2=O)O[C@@H]1C(=O)O)C(=N)N", "values": [
      {"measurement": "outcome", "setting": "HEK293T", "result": "inactive [at 9.27 µM]"}
    ]},
    {"smiles": "C[C@@H]1Cc2c(Cl)cc(C(=O)N[C@@H](Cc3ccccc3)C(=O)O)c(O)c2C(=O)O1", "values": [
      {"measurement": "Potency", "setting": "[14]", "result": "44.7 µM (active)"},
      {"measurement": "Potency", "setting": "[15]", "result": "0.891 µM (active)"},
      {"measurement": "Potency", "setting": "[16]", "result": "39.8 µM (active)"},
      {"measurement": "Potency", "setting": "[17]", "result": "2 µM (active)"},
      {"measurement": "Potency", "setting": "[18]", "result": "44.7 µM (active)"}
    ]}
  ]
}
